Most compounds without a hit are left out; they make up all but 4% or so of the library.
KKLEB cytotox – counter-screen for CF NF-kB inhibitors: cytotoxicity; KKLEB CF airway cells viability, ATPlite luminescence, overnight; stronger effect = lower value; cells stimulated with P. aeruginosa culture filtrate; activity change (cytotoxicity), % at 5 µM; 360,000 compounds, 0.36% hits; AID 602141;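 active means corrected activity change at or below -50% at 5 µM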
HIF-2a block – inhibitors of HIF-2a. 786-0 RCC cells HIF-2a reporter, luciferase luminescence, overnight. inhibition, % at 18.8 µM. 360,000 compounds, 0.72% hits. AID 624352;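 active means inhibition of the luminescence signal of 40% or more relative to plate controls, in a single-dose primary screen at 18.75 µM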
Peg3 promoter – Peg3 promoter activity inhibition. 360,000 compounds, 1.7% hits. AID 588405. HeLa PEG-Prom luciferase reporter, luminescence, overnight. inhibition, % at 20 µM;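 active means inhibition of at least 50% at 20 µM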
TWEAK Fn14 block – blocks TWEAK-Fn14 interaction in a reporter cell assay | TWEAK-stimulated Fn14 reporter cells, luciferase luminescence, 8 h | inhibition, % at 10 µM | 360,000 compounds, 2% hits | AID 1159606; in the data active means inhibition above about 50%
TROY NFkB inh – inhibitors of TROY-dependent NF-kB signaling; Q293 LMP1-TROYcd NF-kB luciferase reporter, 4 h; inhibition, % at 10 µM; 360,000 compounds, 0.98% hits;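 active means compounds whose plate-normalised and pattern-corrected inhibition of the luciferase reporter signal at the single screening dose is 50% or more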
CF NFkB inh – blocks PAF-induced NF-kB reporter in cystic fibrosis cells; KKLEB NF-kB-GFP reporter, GFP fluorescence overnight; inhibition, % at 5 µM; 360,000 compounds, 0.86% hits;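 active means at least 50% inhibition at 5 µM, scaled per plate between neutral and stimulator controls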;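 further: PAF is a Pseudomonas aeruginosa culture filtrate used as stimulus; plate controls were PAF-stimulated DMSO wells for no effect and unstimulated DMSO wells for full effect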
* marks the source's active call; other numbers are inactive results.

Screening O=C1CC(=O)N(Cc2ccccc2)C(=O)N1Cc1ccccc1 returned KKLEB cytotox 10.6, HIF-2a block -12.6, Peg3 promoter 4.3, TWEAK Fn14 block 22.1, TROY NFkB inh 15.1 and CF NFkB inh -10.2.
CC(=O)OC1CCC2(/C=N/O)C(=CCC3C4CCC(=O)C4(C)CCC32)C1 (stereo not given) was read as KKLEB cytotox 5.1, HIF-2a block 14.5, Peg3 promoter 0.9, TWEAK Fn14 block -5.3, TROY NFkB inh 31.8 and CF NFkB inh -14.4.
CC(C)CCNC(=O)c1c(N)n(Cc2ccc3c(c2)OCO3)c2nc3ccccc3nc12 was read as KKLEB cytotox -8.8, HIF-2a block -2.0, Peg3 promoter 45.4, TWEAK Fn14 block 48.7, TROY NFkB inh 59.7* and CF NFkB inh 9.9.
Screening COc1ccc(-c2ccc3c(c2)CN(c2cccc(Cl)c2)Cc2cnnn2-3)cc1 returned KKLEB cytotox -19.6, HIF-2a block -48.0, Peg3 promoter -32.4, TWEAK Fn14 block 25.4, TROY NFkB inh -28.7 and CF NFkB inh -18.3.
For CCCCn1c(N)c(C(=O)NCCN2CCOCC2)c2nc3ccccc3nc21 the results were KKLEB cytotox -5.5, HIF-2a block 17.3, Peg3 promoter 9.4, TWEAK Fn14 block 3.0, TROY NFkB inh 63.8* and CF NFkB inh -5.2.
For CCCNC(=O)c1c(N)n(Cc2ccc3c(c2)OCO3)c2nc3ccccc3nc12 the results were KKLEB cytotox -64.5*, HIF-2a block 11.2, Peg3 promoter 41.4, TWEAK Fn14 block 30.8, TROY NFkB inh 57.5* and CF NFkB inh 51.0*.
For COc1ccc(N=Cc2c(O)n(Cc3ccccc3)c(=S)[nH]c2=O)c(OC)c1 the results were KKLEB cytotox -49.8, HIF-2a block -65.0, Peg3 promoter 54.2*, TWEAK Fn14 block -28.0, TROY NFkB inh -35.6 and CF NFkB inh 30.2.
For CCOC(=O)C1=C(NC(=S)NC(=O)c2ccccc2)c2ccccc2CC12CCCC2 the results were KKLEB cytotox -1.4, HIF-2a block 0.1, Peg3 promoter 50.1*, TWEAK Fn14 block 7.4, TROY NFkB inh 11.6 and CF NFkB inh 15.9.
For O=C1CC(=O)N(c2ccccc2)C(=O)N1c1ccccc1 the results were KKLEB cytotox 8.5, HIF-2a block -8.4, Peg3 promoter -10.5, TWEAK Fn14 block 6.8, TROY NFkB inh -62.2 and CF NFkB inh 23.7.
CCOP(=O)(OCC)c1ccc(OP(=O)(c2cccc([N+](=O)[O-])c2)c2cccc([N+](=O)[O-])c2)cc1 was read as KKLEB cytotox -1.6, HIF-2a block 17.3, Peg3 promoter 3.4, TWEAK Fn14 block 20.1, TROY NFkB inh -0.4 and CF NFkB inh 4.3.
For O=c1[nH]c2ccccc2n1C1CCN(C(CCc2ccccc2)c2nnnn2C2CCCC2)CC1 (stereo not given) the results were KKLEB cytotox -95.7*, HIF-2a block -98.8, Peg3 promoter 87.3*, TWEAK Fn14 block 50.7*, TROY NFkB inh 53.1* and CF NFkB inh 84.3*.
For COc1cc(/C=C/c2nc3ccccc3c(=O)n2-c2ccccc2O)ccc1O the results were KKLEB cytotox 13.5, HIF-2a block -8.4, Peg3 promoter -13.3, TWEAK Fn14 block 56.4*, TROY NFkB inh 18.3 and CF NFkB inh -56.6.
`CC1(C)C[C@H]2C=C(C=O)[C@]3(C=O)C[C@]3(C)[C@H]2C1` gave KKLEB cytotox -37.4, HIF-2a block 23.2, Peg3 promoter 105.4*, TWEAK Fn14 block 83.8*, TROY NFkB inh 7.2 and CF NFkB inh 77.4*.
`COc1cc2c3cc1Oc1cc(ccc1O)C[C@@H]1c4c(cc(OC)c(O)c4Oc4ccc(cc4)C[C@H]3N(C)CC2)CCN1C` gave KKLEB cytotox -65.7*, HIF-2a block -10.9, Peg3 promoter 67.5*, TWEAK Fn14 block -37.0, TROY NFkB inh -2.9 and CF NFkB inh 21.2.
COC(=O)C1=C(C(=O)OC)SC2(S1)C(C(=O)OC)=C(C(=O)OC)Sc1c2ssc1=O was read as KKLEB cytotox -68.8*, HIF-2a block 87.5*, Peg3 promoter 110.8*, TWEAK Fn14 block 58.5*, TROY NFkB inh 4.7 and CF NFkB inh 113.1*.
Screening COC(=O)c1c(N)n(Cc2ccc(OC)cc2)c2nc3ccccc3nc12 returned KKLEB cytotox 0.5, HIF-2a block -15.8, Peg3 promoter 7.3, TWEAK Fn14 block 34.8, TROY NFkB inh 46.2 and CF NFkB inh 3.4.
